According to PubChem BioAssay (NCATS):
Values joined by “and” are separate entries in the source; they are usually repeats but may differ in a detail not shown here. Equal entries are not always repeated. Inconclusive results are not listed. Where a call stands in place of a potency, no number is given. Active and inactive are the calls of the source. Calls follow the shape of the dose curve; as a rule, active = well fitted cell-killing curve with a large enough effect; inconclusive = small, poorly fitted or top-dose-only effect; inactive = no such curve, though single readings can be large or run the other way.

Test: qHTS of pediatric cancer cell lines to identify multiple opportunities for drug repurposing: Primary screen for MG 63 (6-TG R) cells (AID 1347105); also: nearly all actives have a fitted effect of over 50% in size
Conditions: MG 63 (6-TG R) viability, CellTiter-Glo, 48 h; series mostly up to 46 µM
Description: Drug repurposing or repositioning has been offered as a strategy for drug development in oncology programs. This approach has special potential for childhood cancers and other rare or orphan diseases, where the expected return on new drug development has been a disincentive to pharmaceuticals. […] In this project we exploit the poly-pharmacology of drugs to discover new indications via phenotypic screening of a panel of 19 well-characterized cell lines derived from solid tumors seen in children and adolescents. The goal is to identify approved drugs with previously unrecognized anticancer properties that has the potential to reveal new mechanisms and biological processes involved in carcinogenesis or drug resistance. We employed a titration-based paradigm (quantitative high-throughput screening or qHTS), where all compounds were tested at multiple concentrations for their effect on cell viability. Concentration-response curves (CRCs) were derived directly from the primary screen, and both potency and efficacy values were used to identify compounds with robust bioactivity profiles. We screened the NIH Chemical Genomics Center (NCGC) Pharmaceutical Collection (NPC) and Mechanism Interrogation Plate (MIPE) small molecule collections of approved and investigational compounds against these cell lines; and measured metabolically active cells after 48 hours of compound treatment as a proxy for cell viability. […] Assay Submitter: Nathalia J. Martinez, National Center for Advancing Translational Sciences, National Institutes of Health, Rockville, MD, USA; email: natalia.martinez@nih.gov Shen, M et al. Quantitative high-throughput phenotypic screening of pediatric cancer cell lines identifies multiple opportunities for drug repurposing. Oncotarget 2017 Dec 19;9(4):4758-4772. PMID 29435139.
The cells were obtained from University of North Carolina (UNC), Pediatric Preclinical Testing Program (PPT), and Coriell Institute (CI). qHTS cell viability assay: Cells were assayed in growth media at a density of 500-1,000 cells/well. Five microliters of cells were dispensed into 1,536-well, white, solid-bottom, TC-treated plates (Greiner Bio One) using a multidrop dispenser and incubated at 37 degrees C, 5% CO2, under a humidified atmosphere for 5 hours. Twenty-three nanoliters of compounds and controls (neutral control DMSO or positive control bortezomib at final concentration of 2.3 µM) were subsequently transferred by Kalypsys pintool. For primary screens, the MIPE collection was tested at 11-point dilutions (final concentrations range from 0.78 nM to 46 µM) and the NPC collection at 8-point dilutions (final concentrations range from 0.59 nM to 46 µM). Compounds tested in follow-up screens were assayed at 11-point dilutions. Cells were incubated for 48 hours, followed by addition of 3 µL of CellTiter-Glo (Promega). After a 15 min incubation at room temperature, samples were analyzed for luminescence intensity using a ViewLux High-throughput CCD imager equipped with clear filters.
Potency is read from the fitted curve at half-maximal effect.

Row | Structure (SMILES) | Potency
1 | Cc1cc(C2CCCCC2)n(O)c(=O)c1 | 13.3 µM (active) and 23.5 µM (active)
2 | COc1cc2nc(N3CCN(C(=O)C4CCCO4)CC3)nc(N)c2cc1OC (stereo not given) | inactive
3 | O=C(OC1C[C@H]2CC[C@@H](C1)[N+]21CCCC1)C(O)(c1ccccc1)c1ccccc1 (stereo not given in full) | inactive
4 | Cc1nc(-c2ccc(OCC(C)C)c(C#N)c2)sc1C(=O)O | inactive
5 | CC1(C)C(=O)N(CCN2CCC(C(=O)c3ccc(F)cc3)CC2)c2ccccc21 | inactive
6 | O=C(O)c1cc(=O)c2c(OCC(O)COc3cccc4oc(C(=O)O)cc(=O)c34)cccc2o1 | inactive
7 | CS(=O)(=O)OCCCCOS(C)(=O)=O | inactive
8 | N=C(N)c1ccc2cc(OC(=O)c3ccc(N=C(N)N)cc3)ccc2c1 | inactive
9 | CNC[C@H](O)c1ccc(O)c(O)c1 | inactive
10 | Nc1ncn([C@H]2C[C@H](O)[C@@H](CO)O2)c(=O)n1 | inactive
11 | Cc1nc2n(c(=O)c1CCN1CCC(c3noc4cc(F)ccc34)CC1)CCCC2 | inactive
12 | CC1(C)CCC(C)(C)c2cc(NC(=O)c3ccc(C(=O)O)cc3)ccc21 | inactive
13 | CCOC(=O)C1=C(O)C(=O)N(Cc2ccccc2)C1 | inactive
14 | N[C@@H](Cc1cc(I)c(Oc2cc(I)c(O)c(I)c2)c(I)c1)C(=O)O | inactive
15 | CN1CCC(=C2c3ccccc3CCc3sccc32)CC1 | inactive
16 | CC1=C(C(=O)O)N2C(=O)[C@@H](NC(=O)[C@H](N)C3=CCC=CC3)[C@H]2SC1 | inactive
17 | COc1c(O)cc2c(c1O)[C@@H]1O[C@H](CO)[C@@H](O)[C@H](O)[C@H]1OC2=O | inactive
18 | CC(C)C[C@H](NC(=O)[C@H](Cc1ccccc1)NC(=O)c1cnccn1)B(O)O | 23.5 nM (active)
19 | Clc1ccc(C(Cn2ccnc2)OCc2ccsc2Cl)c(Cl)c1 (stereo not given) | inactive
20 | Cc1ccc(S(=O)(=O)NC(=O)NN2CC3CCCC3C2)cc1 (stereo not given) | inactive

Row | Structure (SMILES) | Potency
21 | CCOC(=O)c1c(C)n(C)c2ccc(O)cc12 | inactive
22 | Nc1nc(OCc2ccccc2)c2[nH]cnc2n1 | inactive
23 | O=C(O)CCNC(=O)c1ccc(N=Nc2ccc(O)c(C(=O)O)c2)cc1 | inactive
24 | C=CCc1cc(OC)c(O)c(C(=O)NCCO)c1 | inactive
25 | COc1ccc(C2(C#N)CCC(C(=O)O)CC2)cc1OC1CCCC1 (stereo not given) | inactive
26 | COc1ccc2cc([C@H](C)C(=O)O)ccc2c1 | inactive
27 | Cc1c(OCC(F)(F)F)ccnc1CS(=O)c1nc2ccccc2[nH]1 (stereo not given) | inactive
28 | S=c1nc[nH]c2nc[nH]c12 | inactive
29 | Nc1ccn([C@@H]2O[C@H](CO)[C@@H](O)C2O)c(=O)n1 (stereo not given in full) | inactive
30 | Nc1cc(C(Cl)=C(Cl)Cl)c(S(N)(=O)=O)cc1S(N)(=O)=O | inactive
31 | CC(S)C(=O)NCC(=O)O (stereo not given) | inactive
32 | CC(C)Oc1ccc2c(=O)c(-c3ccccc3)coc2c1 | inactive
33 | Nc1cccc2c1CN(C1CCC(=O)NC1=O)C2=O (stereo not given) | inactive
34 | O=C(O)c1cn(-c2ccc(F)cc2)c2cc(N3CCNCC3)c(F)cc2c1=O | inactive
35 | CCCc1cc(=O)[nH]c(=S)[nH]1 | inactive
36 | Cc1ccc(Nc2nccc(N(C)c3ccc4c(C)n(C)nc4c3)n2)cc1S(N)(=O)=O | 66.8 nM (active)
37 | COc1c2occc2cc2ccc(=O)oc12 | inactive
38 | COc1cc(C(C)=O)ccc1OCCCN1CCC(c2noc3cc(F)ccc23)CC1 | inactive
39 | Cc1ncc([N+](=O)[O-])n1CC(C)O (stereo not given) | inactive
40 | CC1(C)NC(=O)N(c2ccc([N+](=O)[O-])c(C(F)(F)F)c2)C1=O | inactive
